Consider 49 compounds from PubChem BioAssay AID1456 (Vanderbilt High Throughput Screening Facility, 2008).

The structures appear in SMILES notation. The whole screen tested about 190,000 compounds, of which about 4,100 (2.2%) were called active. Many of the other results were omitted from the sample, so actives are more common in it than they were. Values without a mark were called inactive.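 The calls were made as follows: active = thallium flux slope and its plate-corrected score both differing from the plate sample mean at a set confidence after two filtering rounds, in either direction; inactive = the rest.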

For the assay, the target named is Solute carrier family 12 member 5 (Homo sapiens) (UniProt Q9H2X9). As to the kind of experiment: modulation of human KCC2 ion transport – cell-based, HEK293 KCC2, FluoZin-2 fluorescence, MLSMR, primary screen (AID 1456).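 Also: slope of fluorescence scaled to starting intensity during 10 to 20 s after thallium.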 To be noted: KCC2 cells, thallium flux FluoZin-2 fluorescence; at 10 µM.
Solute carrier family 12 member 5 (Homo sapiens), sequence (Q9H2X9 whole entry, looked up): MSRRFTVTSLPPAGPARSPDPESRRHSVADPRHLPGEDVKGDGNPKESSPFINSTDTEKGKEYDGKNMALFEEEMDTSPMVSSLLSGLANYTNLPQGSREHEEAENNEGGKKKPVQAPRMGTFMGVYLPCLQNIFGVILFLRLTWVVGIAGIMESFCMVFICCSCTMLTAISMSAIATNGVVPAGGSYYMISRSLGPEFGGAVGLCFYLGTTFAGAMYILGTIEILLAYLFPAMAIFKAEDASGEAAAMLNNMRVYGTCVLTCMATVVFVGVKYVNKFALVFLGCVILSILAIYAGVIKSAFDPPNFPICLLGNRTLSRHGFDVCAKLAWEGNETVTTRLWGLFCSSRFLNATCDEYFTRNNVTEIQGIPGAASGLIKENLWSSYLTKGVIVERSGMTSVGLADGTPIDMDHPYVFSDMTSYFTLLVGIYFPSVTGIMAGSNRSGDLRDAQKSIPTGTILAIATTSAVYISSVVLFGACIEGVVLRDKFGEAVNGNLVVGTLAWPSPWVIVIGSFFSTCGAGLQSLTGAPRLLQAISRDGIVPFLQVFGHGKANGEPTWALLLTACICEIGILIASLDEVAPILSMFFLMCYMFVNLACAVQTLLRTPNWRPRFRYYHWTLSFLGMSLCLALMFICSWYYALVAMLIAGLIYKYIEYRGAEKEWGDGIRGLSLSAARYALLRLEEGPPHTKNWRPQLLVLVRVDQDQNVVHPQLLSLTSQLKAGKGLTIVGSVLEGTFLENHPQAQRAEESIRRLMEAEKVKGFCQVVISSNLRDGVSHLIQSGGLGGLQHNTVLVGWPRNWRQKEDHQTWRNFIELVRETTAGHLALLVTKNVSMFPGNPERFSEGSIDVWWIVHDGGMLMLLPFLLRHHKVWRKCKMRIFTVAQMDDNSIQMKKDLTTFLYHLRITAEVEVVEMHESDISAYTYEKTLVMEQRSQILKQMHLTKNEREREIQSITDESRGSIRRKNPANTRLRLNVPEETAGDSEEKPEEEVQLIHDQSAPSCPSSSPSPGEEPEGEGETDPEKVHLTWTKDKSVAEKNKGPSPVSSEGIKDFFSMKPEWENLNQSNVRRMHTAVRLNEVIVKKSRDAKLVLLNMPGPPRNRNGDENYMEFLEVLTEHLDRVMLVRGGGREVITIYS
With `c1ccc2c(c1)OCCOCCOCCO2`, the B-score of Tl+ flux slope (higher = more flux/activation; lower = inhibition) was -0.0153. With `CC(=O)Nc1cccc(NC(=O)c2c(-c3ccccc3)noc2C)c1` the figure was -0.00829. In the case of `CC(=O)Cc1nsc(NC(=O)c2ccc(Cl)cc2Cl)n1`, the B-score of Tl+ flux slope (higher = more flux/activation; lower = inhibition) was 1.49. Next, `Cc1ccc(OC(=O)c2c(C)nn(-c3ccccc3)c2C)cc1`: 0.00646; `COc1ccc(OC)c(-n2c(-c3ccn[nH]3)n[nH]c2=S)c1`: -0.678; `COc1cc(C(F)(F)F)c(C(=O)N(C)c2ccc(Cl)cc2)cn1`: 0.047. Next, `CC1CC(C)(C)n2c(O)c(N=NC(N)=S)c3cccc1c32` (centres undefined): 24.8 (active). Next, `CN(c1ccccn1)c1ncnc2[nH]ncc12`: 0.0938; `O=c1oc2ccccc2cc1-c1cn(-c2ccccc2)c(=S)[nH]1`: 7.21 (active). Take `CN(C)c1nc(=Nc2cccc(Cl)c2)ss1`: the B-score of Tl+ flux slope (higher = more flux/activation; lower = inhibition) was 87 (active). `S=c1[nH]nc(-c2ccncc2)n1/N=C/c1ccccc1Cl`: the B-score of Tl+ flux slope (higher = more flux/activation; lower = inhibition) is 1.47. Next, `CSC1=NCCN1C(=O)Cc1cccc2ccccc12`: 0.183; `COC(=O)[C@H](C)[C@H]1C[C@]1(C)[C@H](NC(=O)OCc1ccccc1)c1ccccc1`: 2.81; `S=C(NCCc1ccccc1)Nc1ccccc1`: -0.293. With `COc1ccc(NC(=O)COC(=O)c2ccc(NS(=O)(=O)/C=C/c3ccccc3)cc2)cc1` the figure was 4.56 (active); with `O=C(NNS(=O)(=O)Cc1ccccc1)c1ccc([N+](=O)[O-])cc1`, 0.00978; with `CCCCNC(=O)c1ccc(-n2c(=S)[nH]c3ccccc3c2=O)cc1`, 1.81. Next, `CCOC(=O)C1C(c2ccc(Cl)cc2)NC(=S)NC1(O)C(F)(F)F` (centres undefined): 1.75. Regarding `O=C(NC(=S)N1CCc2ccccc21)c1ccco1`, the B-score of Tl+ flux slope (higher = more flux/activation; lower = inhibition) was 23.3 (active). With `C=CCC(Nc1ccccc1)c1cccc(OC)c1OC` (centres undefined) the figure was -1.46; with `CCN(CC)CCCN=Cc1c(O)n(-c2ccc(C)cc2)c(=O)c2ccccc12`, -0.624; with `CCc1ccc(-n2c(SCc3cc(=O)n4cc(Br)ccc4n3)nc3[nH]ncc3c2=O)cc1`, -1.01. Turning to `COc1ccnc(Oc2ccccc2)c1-c1ncn[nH]1`, the B-score of Tl+ flux slope (higher = more flux/activation; lower = inhibition) was 0.306. Next, `CN(C)C(=O)c1nc2ccc(Cl)cn2c1CNCc1cccc(OC(F)(F)F)c1`: -0.562. For the compound `CCOc1cc2[nH]c(=O)n(CCC(=O)NCc3ccc(OC)cc3)c(=O)c2cc1OCC`, the B-score of Tl+ flux slope (higher = more flux/activation; lower = inhibition) was 0.0101. With `CCN(CC)C(=O)CS(=O)CC(=O)Nc1cc(OCCOC)c(Cl)cc1Cl` (centres undefined) the figure was -0.00564; with `CS(=O)(=O)N(CC(=O)N1CCN(c2ccc(F)cc2)CC1)C1CCCCC1`, -3.33 (active); with `Oc1ccc(-c2nnc(Nc3ccccc3)c3ccccc23)cc1`, -3.93. Next, `COCc1cc(=O)oc2cc(NS(=O)(=O)c3ccc(C)cc3)ccc12`: 0.0356; `O=C(CSc1nnc(-c2cccs2)n1Cc1ccccc1)N1CCc2ccccc2C1`: -5.7 (active); `COc1ccc2nc(NC(=O)NC3CCCCC3)sc2c1`: -1.35.

For `O=C(NC1CCN(Cc2ccccc2)CC1)c1c(F)cccc1F`, the B-score of Tl+ flux slope (higher = more flux/activation; lower = inhibition) was -1.12.

Consider `CCCCn1c(=O)c(C(C)=O)c(O)c2ccccc21`, for which the B-score of Tl+ flux slope (higher = more flux/activation; lower = inhibition) was -0.478. With `CC(C)CC(=O)NC(=S)NNC(=O)c1cccc([N+](=O)[O-])c1` the figure was 0.86. With `COC(=O)C1=C(N)Oc2cc(C)[nH]c(=O)c2C1c1ccc(Cl)cc1` (centres undefined) the figure was -2.12; with `COc1ccc(C(=O)/C=C/c2ccc(OC3CSC3)cc2)cc1`, 0.0132; with `O=C(Nc1ccc(S(=O)(=O)N2CCOCC2)cc1)c1ccc2ncsc2c1`, 0.51. Next, `COc1ccc2[nH]c(C(=O)Nc3ccccc3Cl)cc2c1`: 0.0923; `CCCCCCCC(=O)OC(CN1CCCCCC1)CN1CCCC1=O` (centres undefined): -0.767; `COc1cccc(Nc2nc(N)c([N+](=O)[O-])c(NCc3ccco3)n2)c1`: -0.0593. Turning to `COc1ccccc1P(=O)(c1ccccc1)c1ccccc1NC(C)=O` (centres undefined), the B-score of Tl+ flux slope (higher = more flux/activation; lower = inhibition) was 0.0591. With `COc1cccc(NC(=S)NC(=O)c2c(Cl)c(C)nn2C)c1` the figure was 39.2 (active); with `COc1ccccc1NC(=O)c1cc(Cl)nc2ccccc12`, 0.201; with `Cn1nc(C(F)(F)F)cc1C(=O)O`, 1.56. With `O=C(CSc1nnc(SCc2ccc(F)cc2)s1)Nc1ccc(C(=O)O)cc1` the figure was -2.12; with `Cc1ccc(-c2nc3ccccc3[nH]c2=O)cc1`, 0.871; with `O=[N+]([O-])c1cc([N+](=O)[O-])c2cccnc2c1O`, -1.12. With `O=S(=O)(c1ccc(F)cc1)N1CCN(C(=S)NCc2ccco2)CC1` the figure was -3.94 (active); with `CCn1c(CSCc2c(Cl)cccc2Cl)n[nH]c1=S`, -0.136.
